HT1080-NT tox: kills 2HG-producing HT-1080-NT fibrosarcoma cells; HT-1080-NT fibrosarcoma viability, CellTiter-Glo ATP luminescence, 48 h; Potency, µM (titrated, usually from 46.1 µM), hits mostly cytotoxic; 360,000 tested, 1.6% active;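 also: NT is the 2HG producing partner of a matched IDH1 knockdown line; nearly all actives have a fitted effect of over 55% in size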
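Luminescent CellTiter-Glo readout after 48 hours of compound exposure at 37 degrees C defined viability of HT-1080-NT cells. Activity was normalized to DMSO wells and cell-free media wells; concentration-response curves were fitted and assigned curve classes.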
TDP1 cell CPT: growth inhibition of DT40 Tdp1-/-;hTDP1 cells with camptothecin (screen for TDP1 inhibitors); AID 686979; chicken DT40 Tdp1-/-;hTDP1 cells + 20 nM CPT, ATP luminescence, 48 h; Potency, µM (highest dose often 46.2 µM), most hits filed as inhibitors; 420,000 tested, 12% active; also: nearly all actives have a fitted effect of over 55% in size
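Chicken DT40 Tdp1-/- cells complemented with human TDP1, 400 cells/well, exposed to compounds plus 20 nM camptothecin for at least 48 h at 37 C; viability read as ATP content by CellTiter-Glo luminescence.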
HT1080 IDH1KD tx: kills HT-1080 cells with IDH1 knockdown | HT-1080 IDH1 knockdown viability, ATP luminescence, 48 h | Potency, µM (top dose mostly 46.1 µM), usual class: cytotoxic | 360,000 tested, 2% active | AID 686971
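In this qHTS, HT-1080 cells depleted of IDH1 are exposed for 48 h at 37 °C to compound titrations. Toxicity is scored from CellTiter-Glo luminescence, with DMSO as full viability and medium alone as none.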
TDP1 cell noCPT: qHTS for Inhibitors of human tyrosyl-DNA phosphodiesterase 1 (TDP1): qHTS in cells in absence of CPT; DT40 Tdp1-/- hTDP1 cells, no CPT, ATP luminescence, 48 h; Potency, µM (highest dose often 46.2 µM), usual class: inhibitors; 420,000 tested, 15% active; also: nearly all actives have a fitted effect of over 55% in size
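Camptothecin absent (DMSO only). Human TDP1-complemented DT40 knockout cells, 400 cells/well, 37 °C for minimum 48 hr; ATP measured via CellTiter-Glo, 30 min dark incubation, luminescence.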
IL1B secr inh: blocks inflammasome-driven IL-1 beta release | activity change, % at 57.5 µM | THP-1 LPS/ATP IL-1B secretion, AlphaLISA, 16 h; hits give low values | 360,000 tested, 4.7% active | AID 743279; in the data active = activity change below about -50%; inconclusive = mostly about -30% to -49%
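THP-1 cells pretreated 1 hr with compounds (up to 57.5 uM final), then stimulated with LPS (250 ng/mL final) plus ATP (1.25 mM final); secreted IL-1B measured by AlphaLISA after 16 hr, decreased signal indicating inhibition.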
A number is an active result; 0 = inactive; ? = inconclusive; - = no result given; [ ] = remark or other dose. Compounds with a hit are over-represented: about 19% of the library has one in this group of screens. Unless noted, calls follow the shape of the dose curve; as a rule, active = well fitted curve in the direction sought with a large enough effect; inconclusive = small, poorly fitted or top-dose-only effect, or another doubt; inactive = no such curve, though single readings can be large; an effect the other way counts as inactive or inconclusive.

SMILES	HT1080-NT tox	TDP1 cell CPT	HT1080 IDH1KD tx	TDP1 cell noCPT	IL1B secr inh
CCc1cc(C(=O)N2CCN(c3ccccc3OC)CC2)sc1C	?	?	?	16.4µM	0
O=C(N/N=C/c1ccncc1)c1cc2c(ccc3ccccc32)o1	0	0	0	0	0
Fc1ccc(N=C2NN=C(c3cc(F)ccc3F)CS2)cc1	?	?	?	15µM	-96
Cc1ccc2nc(-c3ccc(SCC(=O)Nc4nc(C)cs4)nc3)[nH]c2c1	0	18µM	0	10µM	0
CC(C)Oc1cccc(C2CC(=O)Nc3cc4c(cc32)OCO4)c1 (stereo unspecified)	-	2.59µM	-	2.59µM	-
CCC(C(=O)NCC1CCCO1)N(Cc1ccccc1)C(=O)CNS(=O)(=O)c1ccccc1 (stereo unspecified)	0	0	0	0	0
O=c1[nH]cnc2nc(-c3ccccc3)c(-c3ccccc3)nc12	0	1.5µM	0	2.9µM	0
CCC(=O)OCOc1ccc(/C=C2/CCC(CN(C)C)C2=O)cc1 (stereo unspecified)	?	2.31µM	16.4µM	2.91µM	0
COc1ccc(-c2nc3cc(NC(=O)c4cc5ccccc5o4)ccc3o2)cc1	-	?	-	16µM	-
O=c1c2ccccc2nc(/C=C/c2cccc([N+](=O)[O-])c2)n1CCO	0	0	0	?	?
O=c1c2ccccc2c(-c2ccc(O)cc2)nn1-c1cccc(C(F)(F)F)c1	?	15µM	21µM	15µM	-98
O=C(CN(c1ccccc1)S(=O)(=O)c1ccccc1)NCCSCc1ccco1	0	0	0	0	0
COc1cccc(-n2nnc3c(=O)n(CC(=O)Nc4ccc(C)cc4)cnc32)c1	0	0	0	0	0
Cc1cc(C)c(OCCCCN2CCC(C)CC2)c(Br)c1	?	?	?	?	-78
CCc1ccc(C(C)NC(=O)c2ccc3c(c2)OCO3)cc1 (stereo unspecified)	0	0	0	0	0
Nn1c(SCC(=O)N2CCOCC2)nnc1-c1ccccc1Cl	0	0	0	0	0
Cc1c(C(=O)NCc2cccnc2)oc2ccc(S(=O)(=O)N3CC(C)CC(C)C3)cc12 (stereo unspecified)	0	?	0	0	0
COc1ccccc1CN1C(=O)c2cccc3cccc(c23)C1=O	0	0	0	?	0
C=CCn1c(COc2ccc(F)cc2)nnc1SC(C)C(=O)NCC1CCCO1 (stereo unspecified)	0[9.24 µM]	0	0	0	0
Cc1c(C(=O)NCc2ccccc2C(F)(F)F)sc(=O)n1Cc1ccccc1C#N	0	0	0	0	0
O=C(NNc1nc(-c2ccccc2)cs1)c1ccc(F)cc1	?	0	0	0	0
O=C(CSc1ccc(Cl)cc1)NNC(=O)c1ccncc1	0	0	0	0	0
CCOC(=O)C1C(=O)Oc2ccc3ccccc3c2C1C1CCOC1=O (stereo unspecified)	0	?	0	15µM	0
COc1cc(/C=N/Nc2nncc3ccccc23)cc(OC)c1OC	0	20.6µM	0	11.6µM	0
Cn1ccc2c(-c3cncc4ccccc34)cc3c(c21)C1CCC3C1 (stereo unspecified)	0	?	0	18µM	0
SMILES	HT1080-NT tox	TDP1 cell CPT	HT1080 IDH1KD tx	TDP1 cell noCPT	IL1B secr inh
COc1cc(C)ccc1OCCOCCOc1ccc([N+](=O)[O-])cc1	0	?	0	?	0
COc1cc(C#Cc2c(-c3cncn3C)n(C)c3ccc(Br)cc23)cc(OC)c1	?	?	?	18µM	0
COC(=O)c1ccc(NC(=O)C2CC3CCC2C3)cc1 (stereo unspecified)	0	0	0	0	0
CCOc1ccc(CCNC(=O)c2ccc3ccccc3n2)cc1OCC	0	18.4µM	0	8.2µM	0
O=C(CNc1ccccc1N1CCCC1=O)Nc1cc(C(F)(F)F)ccc1-n1cncn1	0	0	0	0	0
COc1ccc(NC(=S)NC(=O)/C=C/c2ccco2)c(OC)c1	0	0	0	?	0
CC(C)c1cccc(-c2csc(C(O)c3ccc(F)cc3)n2)c1 (stereo unspecified)	?	?	?	?	0
O=C(/C=C/c1ccco1)NC(=S)Nc1ccccc1O	0	?	0	18µM	0
O=C1Nc2cc(C(=O)NCCN3CCCCCC3)ccc2S/C1=C\c1ccccc1	?	13µM	?	12µM	-93
COC(=O)c1ccc(/C=N/Nc2nc(N3CCCCC3)nc(N3CCCCC3)n2)cc1	?	0	0	0	0
